Bioassay records (PubChem BioAssay)
HIF-2a inh: blocks HIF-2a reporter activity | 786-0 RCC cells HIF-2a reporter, luciferase luminescence, overnight | inhibition, % at 18.8 µM | 360,000 tested, 0.72% active | AID 624352;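 active means inhibition of the luminescence signal of 40% or more relative to plate controls, in a single-dose primary screen at 18.75 µM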
Peg3 prom inh: Peg3 promoter activity inhibition; HeLa PEG-Prom luciferase reporter, luminescence, overnight; inhibition, % at 20 µM; 360,000 tested, 1.7% active; AID 588405;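 active means inhibition of at least 50% at 20 µM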
TROY signal inh: blocks TROY-dependent signaling in reporter cells; AID 1347056; inhibition, % at 10 µM; 360,000 tested, 0.98% active; Q293 LMP1-TROYcd NF-kB luciferase reporter, 4 h;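 active means compounds whose plate-normalised and pattern-corrected inhibition of the luciferase reporter signal at the single screening dose is 50% or more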
TWEAK-Fn14 inh: blocks TWEAK-Fn14 interaction in a reporter cell assay; TWEAK-stimulated Fn14 reporter cells, luciferase luminescence, 8 h; inhibition, % at 10 µM; 360,000 tested, 2% active; in the data active means inhibition above about 50%
CF NFkB inh: blocks PAF-induced NF-kB reporter in cystic fibrosis cells; KKLEB NF-kB-GFP reporter, GFP fluorescence overnight; inhibition, % at 5 µM; 360,000 tested, 0.86% active; AID 588850;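 active means at least 50% inhibition at 5 µM, scaled per plate between neutral and stimulator controls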;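 further: PAF is a Pseudomonas aeruginosa culture filtrate used as stimulus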
KKLEB cytotox: reduces viability of KKLEB cystic fibrosis airway cells. KKLEB CF airway cells viability, ATPlite luminescence, overnight; active compounds read low; cells stimulated with P. aeruginosa culture filtrate. activity change (cytotoxicity), % at 5 µM. 360,000 tested, 0.36% active;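 active means corrected activity change at or below -50% at 5 µM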
Hits are given with their value; n = inactive; x = not tested or not shown. Hits are enriched below; roughly 4% of the tested compounds scored in any of these assays.

SMILES	HIF-2a inh	Peg3 prom inh	TROY signal inh	TWEAK-Fn14 inh	CF NFkB inh	KKLEB cytotox
O=C(Nc1ccccc1N1CCOCC1)c1cnccn1	n	n	n	n	n	n
Cc1ccc(S(=O)(=O)N2CCC(C(=O)N/N=C/c3ccccc3[N+](=O)[O-])CC2)cc1	n	n	n	n	n	n
Cc1cc(C(=O)CN2C(=O)NC(C)(c3ccccc3)C2=O)c(C)n1CC1CCCO1 (centres undefined)	n	n	n	n	n	n
Nc1ccc(C(=O)N/N=C\c2ccc(OC(=O)c3ccccc3Cl)cc2)cc1	n	n	n	n	n	n
COCCCNc1ccn2nc(-c3ccc(OCc4ccccc4)cc3)cc2n1	n	n	n	78.5	n	n
CCN(CC)CCCOc1ccc(Cl)c(Cl)c1	n	n	n	n	n	n
COc1cccc(CNc2nc3cc(-c4ccc(OC)c(OC)c4)sc3c(=O)n2C)c1	n	n	n	54	n	n
CCSc1n[nH]c(=S)s1	n	n	n	n	n	n
CC(C)C(N)c1csc(NC(=O)Nc2ccccc2C(C)(C)C)n1 (centres undefined)	n	n	n	n	n	n
O=C(/C=C/c1ccccc1)c1ccc2c(c1)OCO2	n	n	n	n	n	n
CC(=O)Oc1ccc(C23c4ccccc4C2(OC(C)=O)c2cc(OC(C)=O)ccc23)cc1 (centres undefined)	n	n	n	89.3	n	n
c1ccc(COc2ccc(CN3CCN(c4ccccn4)CC3)cc2)cc1	n	n	57.2	n	n	n
N#Cc1c(SCC(=O)O)nc(N2CCCCC2)c2c1CCCC2	n	n	n	n	n	n
Nc1ccccc1NC(=O)c1ccccc1	n	n	n	n	n	n
CCc1ccc(/C=C2/Sc3ccccc3N(CC(=O)NCCCN3CCOCC3)C2=O)cc1	n	n	n	n	n	n
COc1cc(C(=O)NCC(c2ccco2)N2CCCC2)ccc1OCc1ccc(Cl)cc1Cl (centres undefined)	n	56.0	n	n	n	n
O=C(CN(CC1CCCO1)C(=O)CNS(=O)(=O)c1ccc(F)cc1)NCCc1ccccc1 (centres undefined)	n	n	n	n	n	n
CC(C)C(NC(=O)C1CCCCC1)C(=O)Nc1ccc2c(c1)OCCO2 (centres undefined)	n	n	n	63.3	n	n
Clc1ccc(-c2nc(-c3ccncc3)no2)c(Cl)c1	n	n	n	n	n	n
CCCOC(=O)c1ccc(Oc2cn[nH]c2-c2ccc(O)cc2O)cc1	n	n	50.1	n	n	n
O=C1[C@H](Oc2ccccc2)[C@@H](c2ccccc2)N1c1ccncc1	n	n	56	65	n	n
c1cncc(-c2csc(-c3cccnc3)n2)c1	n	n	n	n	n	n
Cc1c(C)c2ccc(OCC(=O)Nc3nccs3)cc2oc1=O	n	n	n	90.5	n	n
COc1ccc(-c2cn3c(C)c(C(=O)N4CCCc5ccccc54)sc3n2)cc1	n	n	n	n	n	n
Nc1c(C(=O)OCC2CCCO2)c2nc3ccccc3nc2n1C1CCCC1 (centres undefined)	n	n	60	n	n	n
SMILES	HIF-2a inh	Peg3 prom inh	TROY signal inh	TWEAK-Fn14 inh	CF NFkB inh	KKLEB cytotox
CCOC(=O)C(Cc1nc(OCc2ccccc2)cc(OCc2ccccc2)n1)=NO	n	55.1	n	n	n	n
COc1ccc(N/N=C(\C#N)C(=N)SCc2ccccc2)cc1	n	n	52	77	78	n
O=C1NC(=O)C2(CCCC2c2ccccc2)N1 (centres undefined)	n	n	n	n	n	n
CC(=O)c1c(C)[nH]c(C(=O)COc2ccc3ccc(=O)oc3c2)c1C	n	68	n	n	n	n
CC(C)N1CCC(C)(C(=O)Nc2ccc(-n3cccc3)cc2)C1 (centres undefined)	n	n	n	n	n	n
N#CCC(=O)N/N=C/c1cc([N+](=O)[O-])ccc1N1CCCC1	n	n	n	n	n	n
Cc1csc(SCC(=O)Nc2cccc3nsnc23)n1	n	n	n	n	64.4	n
COc1ccc2nc(NC(=O)CSc3nc(SC)ns3)sc2c1	n	n	n	52.7	n	n
CC(C)c1[nH]nc2c1C(c1cccnc1)C(C#N)=C(N)O2 (centres undefined)	n	n	n	60.1	n	n
Cc1cccc(NC(=O)c2ncn3c2C(=O)NC[C@H]3C)c1	n	n	n	n	n	n
O=C(c1cc2cc(Cl)ccc2[nH]1)N1CCN(Cc2ccc3c(c2)OCO3)CC1	n	n	n	n	n	n
CCc1ccc2[nH]c(=O)c(CN(CCCN3CCOCC3)C(=O)Nc3ccccc3)cc2c1	n	n	61.9	n	n	n
Cc1ccc(NC(=O)CSc2ncnc3ccccc23)cc1S(=O)(=O)N1CCCCCC1	n	n	53	87	n	n
COc1ccc(-c2[nH]c(-c3ccc4c(c3)OCO4)nc2-c2ccccc2)cc1	n	n	60.3	n	n	n
O=C(/C=C\Nc1cccc(F)c1)c1ccc2c(c1)OCO2	n	n	n	81.1	n	n
O=C1C=C(c2ccc(C(=O)O)c(Cl)c2)C[C@@H](c2ccc3c(c2)OCO3)C1	n	n	n	n	n	n
COc1cccc(OC)c1C(=O)Nc1nc(-c2ccccc2)cs1	n	n	n	n	n	n
CCCCC(=O)NC(c1ccccc1Cl)c1c(O)ccc2ccccc12 (centres undefined)	n	n	n	n	n	n
CCC(=O)Nc1ccc2nc(C3CC3)n(Cc3ccc(C(C)(C)C)cc3)c(=O)c2c1	n	n	75	66	n	n
CCCCn1nnc(NC(=O)Cc2ccc(Cl)cc2)n1	n	n	x	74.1	n	n
CN1C(=O)/C(=C\c2ccccc2F)Sc2ccc(C(=O)NC3CCN(Cc4ccccc4)CC3)cc21	n	58.3	n	n	n	n
COc1cc2c(cc1OC)C(=O)C(c1ccc3c(c1)OCO3)CC2 (centres undefined)	n	n	n	n	n	n
CCN(CC)S(=O)(=O)c1cccc(NC(=O)COC(=O)c2[nH]c(C)c(C(C)=O)c2C)c1	n	n	n	65	n	n
COCCNC(=O)c1cc2c(c(-c3cccc(C#Cc4ccc(OC)c(OC)c4)c3)n1)[C@@H](CCO)N(S(=O)C(C)(C)C)C2 (some centres undefined)	n	n	n	n	n	n
